Screening data as filed in PubChem.
Gal4-VP16 FLuc: Gal4-VP16 reporter inhibition counter-screen. Potency, µM (series often up to 53.6 µM), for the others: top-dose activity, negative = inhibition, most hits filed as inhibitors. 3.5% of 310,000 active. Drosophila S2 Gal4-VP16 UAS-luciferase, luminescence, 20 h. AID 2546;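 also: Gal4-VP16 expression switched on by copper sulfate through the metallothionein promoter; nearly all actives have a fitted effect of over 50% in size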
TDP1 inh: TDP1 (human) enzyme inhibition. Q9NUW8. recombinant TDP1, AlphaScreen DNA substrate cleavage. Potency, µM (titrated, usually from 130 µM), for the others: top-dose activity change, negative = inhibition, hits mostly inhibitors. 0.28% of 350,000 active; also: nearly all actives have a fitted effect of over 40% in size
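Recombinant E. coli-expressed Tdp1 (1 nM) preincubated with compound 15 min at RT, then 5'-biotin/3'-phosphotyrosine-FITC DNA substrate (15 nM) added for 5 min. AlphaScreen beads (10 ug/ml) added, 10 min RT; tyrosine-FITC cleavage read as signal loss.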
DT40 TDP1 CPT: growth inhibition of DT40 Tdp1-/-;hTDP1 cells with camptothecin (screen for TDP1 inhibitors); AID 686979; Potency, µM (doses to about 46.2 µM), without a hit: at the highest dose activity change, negative = growth inhibition, hits mostly inhibitors; chicken DT40 Tdp1-/-;hTDP1 cells + 20 nM CPT, ATP luminescence, 48 h; 12% of 420,000 active; also: nearly all actives have a fitted effect of over 55% in size
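Cell growth measured by CellTiter-Glo luminescence after a minimum 48 h, 37 C compound exposure with 20 nM CPT in Tdp1-knockout DT40 cells stably expressing hTDP1, seeded 400/well; qHTS titration format.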
TDP1 cell noCPT: qHTS for Inhibitors of human tyrosyl-DNA phosphodiesterase 1 (TDP1): qHTS in cells in absence of CPT; Potency, µM (top dose mostly 46.2 µM), inactives show at the top dose activity change, negative = growth inhibition, most hits filed as inhibitors; DT40 Tdp1-/- hTDP1 cells, no CPT, ATP luminescence, 48 h; 15% of 420,000 active; also: nearly all actives have a fitted effect of over 55% in size
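Luminescent ATP content (CellTiter-Glo) served as the growth readout. Knockout chicken DT40 cells expressing human TDP1 were exposed to compounds without camptothecin for a minimum 48 hr at 37 °C.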
RORg inh: ROR gamma (mouse) transcription inhibition | P51450 | Drosophila S2 Gal4-RORgamma UAS-luciferase reporter, 20 h | Potency, µM (titrated, usually from 53.6 µM), for inactives: top-dose activity change, negative = inhibition, hits mostly inhibitors | 5.4% of 310,000 active; also: nearly all actives have a fitted effect of over 60% in size
Target sequence (P51450 whole entry, looked up, the tested form may be a part): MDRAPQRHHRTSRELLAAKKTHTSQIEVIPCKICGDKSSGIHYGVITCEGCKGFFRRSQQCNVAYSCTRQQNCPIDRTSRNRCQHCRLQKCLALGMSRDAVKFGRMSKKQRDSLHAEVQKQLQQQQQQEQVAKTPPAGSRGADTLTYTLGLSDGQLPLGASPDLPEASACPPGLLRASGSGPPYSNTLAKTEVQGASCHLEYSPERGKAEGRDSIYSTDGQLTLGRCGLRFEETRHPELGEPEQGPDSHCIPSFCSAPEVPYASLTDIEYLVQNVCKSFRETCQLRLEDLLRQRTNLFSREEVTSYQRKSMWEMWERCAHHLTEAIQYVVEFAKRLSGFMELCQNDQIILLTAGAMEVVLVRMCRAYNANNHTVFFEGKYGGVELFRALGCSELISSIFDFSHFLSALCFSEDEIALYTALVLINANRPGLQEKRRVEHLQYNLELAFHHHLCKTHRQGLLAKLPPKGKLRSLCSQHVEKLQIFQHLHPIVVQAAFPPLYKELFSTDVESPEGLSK
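Drosophila Schneider cells stably carrying a metallothionein-driven Gal4 DBD–ROR gamma fusion and a UAS-Photinus luciferase reporter were exposed to compound for 1 hr, then induced with copper sulfate (700 uM final) for 20 hr at ambient temperature before luminescence reading.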
* = called active by the depositor; ? = inconclusive; . = no result given; [ ] = dose if it differs, or a comment. Sampled rows, rich in hits. Any-hit rate of the full collection: about 19%. Calls follow the shape of the dose curve; as a rule, active = well fitted curve in the direction sought with a large enough effect; inconclusive = small, poorly fitted or top-dose-only effect, or another doubt; inactive = no such curve, though single readings can be large; an effect the other way counts as inactive or inconclusive. % is scaled to controls: 0 for no effect and ±100 for the full control effect; potency is read from the fitted curve at half-maximal effect.

SMILES	Gal4-VP16 FLuc	TDP1 inh	DT40 TDP1 CPT	TDP1 cell noCPT	RORg inh
CC(=O)N(Cc1ccc(Br)cc1)c1ccccc1C(=O)O	-5%	-1%	-4%	-12%	0%
COc1ccc(NC(=O)C2C3C=CC4(O3)C2C(=O)N(CCN2CCCCC2C)C4C(=O)NC2CCCC(C)C2C)cc1 (configuration not stated)	-2%	5%	-2%	?	-9%
CC[C@H](C)[C@H](NC(N)=O)C(=O)Nc1ccc(OC)c(Cl)c1	-1%	1%	8%	0%	-8%
C[C@]12c3[nH]c4cc(-c5ccco5)ccc4c3CCN1C(=O)[C@@H](CC(=O)NCCC1=CCCCC1)C[C@@H]2C(=O)N1CCOCC1	.	6%[56.1 µM]	16µM*	21µM*	.
O=C(Cn1nc2ccccc2n1)N/N=C/c1cc([N+](=O)[O-])ccc1O	1.4µM*	1%	?	?	?
Cc1cccc(-n2c(=O)c3ccccc3n(Cc3ccccc3)c2=O)c1	.	0%	23µM*	?	.
O=C(O)CC(NS(=O)(=O)c1ccc2c(c1)OCCO2)c1ccccc1[N+](=O)[O-] (configuration not stated)	.	2%	7%	-3%	.
CNc1ccncc1S(=O)(=O)NC	-19%	8%	0%	-4%	5%
COc1cccc2cc(-c3nc(-c4ccc(C)cc4)c(C)s3)c(=O)oc12	.	3%	-27%	-19%	.
O=C(Nc1cccc(-n2cccn2)c1)C1CCCN(Cc2cccc(F)c2F)C1 (configuration not stated)	1%	2%	23µM*	21µM*	13%
Fc1ccccc1N1CCN(c2ncnc3onc(-c4ccc(Cl)cc4)c23)CC1	.	1%	-26%	21µM*	.
C=CCn1c(COc2ccccc2F)nnc1SCC(=O)Nc1cc2oc3ccccc3c2cc1OC	-3%	5%	?	?	?
CC(=O)c1sc(NC(=O)CCS(=O)(=O)c2ccc(C)cc2)nc1C	.	2%	9.2µM*	18µM*	.
CCn1c(C(=O)NCc2ccc(OC)cc2)cc2sc(Cl)cc21	.	-2%	?	?	.
COc1ccccc1/C=C/C(=O)OCC(=O)c1c[nH]c2ccccc12	.	-5%	?	21µM*	.
COc1ccc(C2c3[nH]c4ccccc4c3CCN2Cc2cccn2-c2ncccn2)cc1C (configuration not stated)	?	5%	15µM*	16µM*	?
O=C(Cc1ccccc1)NCCS(=O)c1ccc(Cl)cc1 (configuration not stated)	7%	5%	?	-7%	22%
CN(C)/C=C/C(=C\C(=O)C(F)(F)F)Nc1ccc(C(F)(F)F)cc1	-2%	-1%	?	18µM*	0%
O=C1N[C@@H](Cc2ccccc2)COC(=O)[C@H](Cc2ccc(F)cc2)CC/C=C/C[C@H]1CC(=O)N(CCO)Cc1ccccc1	.	2%	?	?	.
Cc1oc(-c2ccc(Cl)cc2)nc1CSCC(=O)NCc1ccccc1Cl	.	12%	?	?	.
Cc1ccc(-c2nnc(Nc3ccc(Br)cc3)c3ccccc23)cc1S(=O)(=O)N1CCCCC1	.	-2%[12.3 µM]	-9%	?	.
COc1cc2c(-c3cc(Br)ccc3O)nc3c(c(C)nn3-c3ccccc3)c2cc1OC	.	-6%[12.3 µM]	?	-24%	.
O=C(CCC1CCCC1)Nc1ccc(C(=O)NCc2cccnc2)cc1	4%	6%	15µM*	?	3%
COc1ccc(C(=O)Nc2nnc(-c3ccccc3)o2)cc1OC	1µM*	7%	?	23µM*	0.56µM*
CNC(=O)NC(=O)C(C)OC(=O)CCCc1nc2ccccc2s1 (configuration not stated)	-23%	5%	0%	-24%	-34%
SMILES	Gal4-VP16 FLuc	TDP1 inh	DT40 TDP1 CPT	TDP1 cell noCPT	RORg inh
O=CNc1cc(-c2ccc(C(=O)NC3CC3)cc2)cn2c(-c3ccc(F)cc3)cnc12	.	.	23µM*	23µM*	.
C[C@H](CO)N1C[C@H](C)[C@@H](CN(C)C)Oc2c(NS(=O)(=O)c3cccs3)cccc2C1=O	.	1%	7%	-3%	.
Cc1ccc(C(=O)N/N=C\c2ccc[nH]2)cc1[N+](=O)[O-]	?	9%	-6%	-15%	2µM*
O=C(Nc1cccc2cccnc12)c1ccc(Br)o1	4%[0.365 µM]	3%	-22%	?	?
COc1ccc(F)cc1-c1cc(NC(C)=O)c2ncc(-c3cccc(C(F)(F)F)c3)n2c1	.	.	29µM*	?	.
CCCc1cc(N2CCN(C(=O)c3ccco3)CC2)n2c(nc3ccccc32)c1C#N	4%	-5%	?	?	4.5µM*
Cc1cc(-c2ccccc2)n(-c2ccc(C(=O)N3CCN(c4ncccn4)CC3)cc2)n1	.	6%	?	?	?
CCOc1ccccc1NC(=O)Cn1cnc2sc(C)c(S(=O)(=O)N3CCC(C)CC3)c2c1=O	.	6%	?	?	.
COc1cc(O)c(C(=O)c2ccccc2)cc1O	?	4%	4.1µM*	4.6µM*	13µM*
CC(C)C[C@@]12C(=O)N(c3cccc(F)c3)C(=O)N1[C@H](c1ccc(Br)cc1)[C@@H]1C(=O)N(C(C)(C)C)C(=O)[C@@H]12	.	0%	?	21µM*	.
NS(=O)(=O)c1ccc(N=Nc2ccc(O)c3ncccc23)cc1	?	.	2.6µM*	2.3µM*	-34%
COC(=O)c1cc(S(=O)(=O)N2CCN(c3ccccc3)CC2)c[nH]1	3%	.	-28%	?	20%
CCNC(=O)c1ccccc1SCC(=O)Nc1ccc(F)cc1	-4%	9%	16µM*	?	?
COc1ccc(OC)c(Nc2cc(C)c3ccccc3n2)c1	14%	.	?	?	2%
CCC(C)C(NC(N)=O)C(=O)Nc1ccc(C)c(Cl)c1 (configuration not stated)	6%	7%	2%	-27%	19%
Cc1ccc(C)c(N2CCN(CCCNC(=O)c3nnc(Cc4ccc(F)cc4Cl)o3)CC2)c1	.	8%	2.6µM*	4.6µM*	.
COC(=O)CN1C(=O)[C@H]2[C@@H](c3ccc(C)o3)N3C(=O)CN(CC4CC4)C(=O)[C@@]3(C)[C@H]2C1=O	-4%	.	-3%	-13%	5%
O=C1CC(N2CCN(Cc3ccc(Cl)cc3)CC2)C(=O)N1CCc1ccccc1 (configuration not stated)	-12%	.	15µM*	18µM*	?
O=C(Nc1ccccc1)c1ccc(Br)c(S(=O)(=O)N2CCCCC2)c1	.	5%	18µM*	21µM*	.
Cc1cccc(-n2c(Cc3ccccc3)nnc2SCc2nc(-c3cccs3)no2)c1	.	2%	?	?	.
COc1cc(C=O)ccc1OCc1cccc(Br)c1	?	-5%	-2%	-7%	?
